What all share (assay): log2 ratio of Biotin-Ahx-Ub-VS probe labelling (fragment/DMSO); higher = less target engagement (more negative = stronger competition), active = hit call of the paper (q ≤ 0.05, log2 ratio ≤ -1)
What all share (conditions): compound concentration: 200 uM; treatment time: 3 h

One assay deals with T1, USP19 (UniProt O94966).
T1 sequence (whole entry): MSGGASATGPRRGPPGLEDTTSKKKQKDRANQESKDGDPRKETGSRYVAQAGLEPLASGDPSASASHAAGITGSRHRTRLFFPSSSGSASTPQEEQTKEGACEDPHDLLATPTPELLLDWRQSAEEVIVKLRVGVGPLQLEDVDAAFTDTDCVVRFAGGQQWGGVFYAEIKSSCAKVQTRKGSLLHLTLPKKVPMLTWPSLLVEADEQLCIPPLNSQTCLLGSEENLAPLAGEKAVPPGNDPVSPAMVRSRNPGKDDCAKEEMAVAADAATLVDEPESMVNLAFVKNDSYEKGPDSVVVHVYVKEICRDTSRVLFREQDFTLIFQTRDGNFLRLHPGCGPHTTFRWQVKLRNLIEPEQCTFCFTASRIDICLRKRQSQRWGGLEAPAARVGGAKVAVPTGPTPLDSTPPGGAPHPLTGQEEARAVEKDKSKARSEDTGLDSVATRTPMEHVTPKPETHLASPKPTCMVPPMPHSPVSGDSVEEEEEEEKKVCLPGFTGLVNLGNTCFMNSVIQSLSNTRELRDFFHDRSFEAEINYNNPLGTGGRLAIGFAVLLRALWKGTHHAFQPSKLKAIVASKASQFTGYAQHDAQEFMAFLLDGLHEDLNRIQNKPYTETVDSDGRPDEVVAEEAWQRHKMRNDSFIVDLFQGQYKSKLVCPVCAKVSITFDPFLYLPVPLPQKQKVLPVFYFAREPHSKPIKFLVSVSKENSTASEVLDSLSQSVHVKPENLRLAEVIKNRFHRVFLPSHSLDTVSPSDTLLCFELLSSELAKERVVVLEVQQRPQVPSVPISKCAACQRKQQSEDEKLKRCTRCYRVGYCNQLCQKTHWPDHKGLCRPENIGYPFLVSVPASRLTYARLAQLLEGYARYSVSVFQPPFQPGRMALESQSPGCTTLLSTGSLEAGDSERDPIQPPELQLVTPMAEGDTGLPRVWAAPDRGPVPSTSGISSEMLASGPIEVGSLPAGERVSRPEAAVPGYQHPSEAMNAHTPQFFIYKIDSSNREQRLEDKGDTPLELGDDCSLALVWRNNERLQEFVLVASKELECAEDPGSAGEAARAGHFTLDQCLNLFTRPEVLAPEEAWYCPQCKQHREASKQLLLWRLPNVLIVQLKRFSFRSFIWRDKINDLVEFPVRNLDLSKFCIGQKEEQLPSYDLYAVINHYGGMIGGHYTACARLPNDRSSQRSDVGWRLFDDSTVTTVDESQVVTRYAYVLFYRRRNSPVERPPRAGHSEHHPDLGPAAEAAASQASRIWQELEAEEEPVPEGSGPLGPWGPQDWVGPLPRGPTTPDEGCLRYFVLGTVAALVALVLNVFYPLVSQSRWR
The procedure, abridged: (§1)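 Global-median-normalised Spectronaut label-free quantities were compared by unpaired t-test, and values are average log2 ratios of fragment over vehicle. Only proteins with ≥2 unique peptides were used. HEK293T lysate (495 µg per sample) was treated in triplicate with fragment at 200 µM or vehicle for 3 h and then with Biotin-Ahx-Ub-VS at 0.5 µM final for 1 h. Labelled DUBs were then NeutrAvidin-enriched, digested with LysC and trypsin, and run by diaPASEF LC-MS/MS.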

A further assay has as its target USP24 (UniProt Q9UPU5). The method, boiled down:
as §1

For a further assay, the target named is T2, USP25 (UniProt Q9UHP3).
T2 sequence (whole entry): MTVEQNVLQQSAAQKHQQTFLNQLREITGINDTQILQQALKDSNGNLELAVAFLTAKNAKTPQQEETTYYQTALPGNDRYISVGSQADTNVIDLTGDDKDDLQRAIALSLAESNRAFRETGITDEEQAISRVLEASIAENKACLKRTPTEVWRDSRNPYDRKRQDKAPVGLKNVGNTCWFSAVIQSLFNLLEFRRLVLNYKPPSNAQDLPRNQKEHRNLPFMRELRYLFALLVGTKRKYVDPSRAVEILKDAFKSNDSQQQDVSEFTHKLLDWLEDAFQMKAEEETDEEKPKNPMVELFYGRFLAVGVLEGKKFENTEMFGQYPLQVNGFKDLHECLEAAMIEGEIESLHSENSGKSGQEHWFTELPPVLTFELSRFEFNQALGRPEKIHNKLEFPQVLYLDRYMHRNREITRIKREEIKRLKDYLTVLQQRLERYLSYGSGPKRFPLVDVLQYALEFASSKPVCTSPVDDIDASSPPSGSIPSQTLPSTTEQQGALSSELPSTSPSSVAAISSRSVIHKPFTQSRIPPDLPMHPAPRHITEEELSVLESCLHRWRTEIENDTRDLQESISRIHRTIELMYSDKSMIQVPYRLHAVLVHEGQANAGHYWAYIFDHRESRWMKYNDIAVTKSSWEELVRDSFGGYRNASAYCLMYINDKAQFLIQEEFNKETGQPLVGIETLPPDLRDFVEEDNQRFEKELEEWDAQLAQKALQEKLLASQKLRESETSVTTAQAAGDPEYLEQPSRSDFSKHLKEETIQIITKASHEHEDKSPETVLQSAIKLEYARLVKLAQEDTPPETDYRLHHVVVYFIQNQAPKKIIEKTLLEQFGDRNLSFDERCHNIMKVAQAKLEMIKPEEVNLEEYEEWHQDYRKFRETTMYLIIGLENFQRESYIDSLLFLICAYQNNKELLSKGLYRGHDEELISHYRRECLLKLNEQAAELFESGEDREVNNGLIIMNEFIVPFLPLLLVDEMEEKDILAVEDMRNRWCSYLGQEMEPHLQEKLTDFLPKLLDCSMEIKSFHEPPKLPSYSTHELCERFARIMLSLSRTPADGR
The procedure, abridged:
as §1

A further assay concerns the target T3, USP28 (UniProt Q96RU2).
T3 sequence (whole entry): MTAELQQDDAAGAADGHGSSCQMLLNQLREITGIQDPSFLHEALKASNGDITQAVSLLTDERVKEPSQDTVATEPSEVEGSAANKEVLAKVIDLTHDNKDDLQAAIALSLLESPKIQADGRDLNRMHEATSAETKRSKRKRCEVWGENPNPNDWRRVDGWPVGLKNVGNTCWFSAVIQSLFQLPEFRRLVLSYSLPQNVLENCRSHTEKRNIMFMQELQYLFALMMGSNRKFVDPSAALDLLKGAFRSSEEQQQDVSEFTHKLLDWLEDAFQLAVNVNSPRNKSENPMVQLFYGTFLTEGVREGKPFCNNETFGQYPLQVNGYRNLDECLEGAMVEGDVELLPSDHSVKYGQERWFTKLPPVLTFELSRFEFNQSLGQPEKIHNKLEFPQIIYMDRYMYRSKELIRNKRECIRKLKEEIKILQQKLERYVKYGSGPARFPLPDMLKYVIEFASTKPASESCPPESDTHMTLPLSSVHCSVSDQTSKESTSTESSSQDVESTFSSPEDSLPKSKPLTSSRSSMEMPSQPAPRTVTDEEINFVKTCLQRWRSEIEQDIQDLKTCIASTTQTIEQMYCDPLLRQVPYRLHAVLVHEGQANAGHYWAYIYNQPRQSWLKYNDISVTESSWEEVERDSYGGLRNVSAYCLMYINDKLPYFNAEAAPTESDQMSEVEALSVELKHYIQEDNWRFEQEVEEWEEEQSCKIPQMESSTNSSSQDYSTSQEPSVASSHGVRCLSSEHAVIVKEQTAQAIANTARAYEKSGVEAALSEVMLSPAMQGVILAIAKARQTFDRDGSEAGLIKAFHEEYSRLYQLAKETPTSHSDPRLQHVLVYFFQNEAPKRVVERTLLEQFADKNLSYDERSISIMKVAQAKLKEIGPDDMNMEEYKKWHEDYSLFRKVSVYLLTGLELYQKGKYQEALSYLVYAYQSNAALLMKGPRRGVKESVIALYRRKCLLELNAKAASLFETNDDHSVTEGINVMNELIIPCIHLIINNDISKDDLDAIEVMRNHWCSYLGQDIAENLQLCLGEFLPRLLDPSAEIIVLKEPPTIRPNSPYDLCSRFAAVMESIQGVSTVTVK
The procedure, abridged: as §1

Values without a mark were called inactive.

USP24, sequence (Q9UPU5 whole entry): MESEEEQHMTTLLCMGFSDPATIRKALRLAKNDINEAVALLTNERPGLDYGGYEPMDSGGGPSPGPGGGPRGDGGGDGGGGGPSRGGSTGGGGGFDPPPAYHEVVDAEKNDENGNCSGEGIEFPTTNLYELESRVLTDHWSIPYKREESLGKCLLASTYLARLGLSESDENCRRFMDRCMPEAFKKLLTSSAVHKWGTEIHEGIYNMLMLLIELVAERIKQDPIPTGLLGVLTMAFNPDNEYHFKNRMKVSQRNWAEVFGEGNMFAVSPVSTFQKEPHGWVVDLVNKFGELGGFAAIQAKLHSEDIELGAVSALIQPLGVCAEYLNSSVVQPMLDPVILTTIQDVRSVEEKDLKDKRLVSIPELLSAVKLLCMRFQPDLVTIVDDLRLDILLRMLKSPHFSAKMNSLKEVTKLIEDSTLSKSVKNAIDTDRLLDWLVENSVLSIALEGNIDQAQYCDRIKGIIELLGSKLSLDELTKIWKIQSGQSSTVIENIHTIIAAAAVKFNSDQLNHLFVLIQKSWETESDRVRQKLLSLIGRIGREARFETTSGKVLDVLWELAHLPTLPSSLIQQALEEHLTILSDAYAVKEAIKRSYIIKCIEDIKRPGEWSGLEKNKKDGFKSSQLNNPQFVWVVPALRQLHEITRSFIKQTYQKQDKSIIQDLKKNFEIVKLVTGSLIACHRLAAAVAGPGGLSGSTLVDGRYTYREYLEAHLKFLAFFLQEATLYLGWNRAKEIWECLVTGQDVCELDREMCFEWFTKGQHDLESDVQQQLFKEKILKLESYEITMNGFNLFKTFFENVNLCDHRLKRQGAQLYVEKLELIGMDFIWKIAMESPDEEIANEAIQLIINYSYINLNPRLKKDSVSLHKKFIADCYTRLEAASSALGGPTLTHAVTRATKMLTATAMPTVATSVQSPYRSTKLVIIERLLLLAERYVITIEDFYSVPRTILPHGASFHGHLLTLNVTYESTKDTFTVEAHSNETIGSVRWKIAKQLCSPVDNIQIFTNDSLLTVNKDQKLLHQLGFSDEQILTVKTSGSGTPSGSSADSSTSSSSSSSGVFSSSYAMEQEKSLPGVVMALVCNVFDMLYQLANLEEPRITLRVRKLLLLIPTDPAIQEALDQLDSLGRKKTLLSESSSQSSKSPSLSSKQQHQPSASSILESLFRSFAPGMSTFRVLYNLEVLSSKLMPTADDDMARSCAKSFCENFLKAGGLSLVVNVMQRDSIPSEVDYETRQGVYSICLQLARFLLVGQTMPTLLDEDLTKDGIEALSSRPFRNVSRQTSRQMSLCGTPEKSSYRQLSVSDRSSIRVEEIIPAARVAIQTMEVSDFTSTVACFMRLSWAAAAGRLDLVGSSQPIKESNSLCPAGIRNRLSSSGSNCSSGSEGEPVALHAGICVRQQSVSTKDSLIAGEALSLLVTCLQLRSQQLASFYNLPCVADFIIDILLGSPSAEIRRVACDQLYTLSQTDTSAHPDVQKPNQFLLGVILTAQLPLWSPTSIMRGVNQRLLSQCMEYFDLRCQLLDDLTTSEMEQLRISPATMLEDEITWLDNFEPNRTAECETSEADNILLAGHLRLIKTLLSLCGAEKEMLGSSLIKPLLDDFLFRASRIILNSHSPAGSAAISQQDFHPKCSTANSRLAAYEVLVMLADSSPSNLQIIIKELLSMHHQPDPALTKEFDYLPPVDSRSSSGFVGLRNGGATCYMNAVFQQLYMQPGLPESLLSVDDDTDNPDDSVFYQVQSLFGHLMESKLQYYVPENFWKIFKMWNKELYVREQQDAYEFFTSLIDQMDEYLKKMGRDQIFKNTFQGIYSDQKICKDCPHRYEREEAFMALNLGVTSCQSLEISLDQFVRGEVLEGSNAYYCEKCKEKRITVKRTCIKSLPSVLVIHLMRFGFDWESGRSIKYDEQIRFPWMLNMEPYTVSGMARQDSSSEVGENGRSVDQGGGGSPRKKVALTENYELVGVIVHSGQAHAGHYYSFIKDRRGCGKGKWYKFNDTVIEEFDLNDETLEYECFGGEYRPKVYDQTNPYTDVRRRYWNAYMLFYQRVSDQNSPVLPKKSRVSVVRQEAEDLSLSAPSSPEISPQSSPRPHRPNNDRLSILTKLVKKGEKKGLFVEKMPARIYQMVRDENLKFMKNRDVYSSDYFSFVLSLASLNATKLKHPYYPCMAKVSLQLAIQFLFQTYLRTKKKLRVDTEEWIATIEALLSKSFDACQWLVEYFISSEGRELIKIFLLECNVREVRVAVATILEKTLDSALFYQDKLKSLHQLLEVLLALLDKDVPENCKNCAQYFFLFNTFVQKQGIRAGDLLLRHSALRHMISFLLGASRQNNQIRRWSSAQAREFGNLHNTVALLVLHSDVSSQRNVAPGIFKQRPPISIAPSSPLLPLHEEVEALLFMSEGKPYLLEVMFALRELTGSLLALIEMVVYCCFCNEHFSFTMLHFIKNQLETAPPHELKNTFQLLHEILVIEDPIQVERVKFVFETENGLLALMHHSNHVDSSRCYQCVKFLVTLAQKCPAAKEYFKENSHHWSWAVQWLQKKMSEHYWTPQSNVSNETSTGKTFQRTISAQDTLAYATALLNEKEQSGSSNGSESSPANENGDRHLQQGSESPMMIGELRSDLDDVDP

As for `O=C(CCl)N1CC=C(c2c[nH]c3ccccc23)CC1`, the “log2 ratio of Biotin-Ahx-Ub-VS probe labelling” value with USP19 is -1.72 (active); with USP24 it was -1.48 (active); with USP25, -0.457; with USP28, -1.1 (active).

Values taken from the supplement of paper PMC11732987, “Enantioselective OTUD7B fragment discovery through chemoproteomics screening and high-throughput optimisation” (Communications Chemistry, 2025).
